The supplement of paper PMC6555819

Experiments:
Test in all cases: PBM binding z-score (relative to random genomic background probes); higher = stronger binding; sequences stand for … in GC…GCGATTGACAGCGTAGAATGAAGG
[1] = system: FXR:RXRa (NR concentration 270 nM, RXRa partner concentration 90 nM)
In short: (§1)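 Custom Agilent 4×180K protein-binding microarrays carried double-stranded probes, each with a 34-nt variable region. These regions held direct-repeat seeds, single-nucleotide variants, half-site ablations and random human genomic background sequences. Ligand-free nuclear receptor dimers were incubated on the arrays for 1 h, antibodies against each partner (one per run) detected binding, and scanned fluorescence was regression-normalized. Binding z-scores take the random background probes as reference.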

[2] = system: LXRa:RXRa (NR concentration 270 nM, RXRa partner concentration 90 nM)
In short: as §1

[3] = system: LXRa homodimer (NR concentration 270 nM)
In short: as §1

[4] = system: LXRb:RXRa (NR concentration 270 nM, RXRa partner concentration 90 nM)
In short: as §1

[5] = system: LXRb homodimer (NR concentration 270 nM)
In short: as §1

[6] = system: PPARa:RXRa (NR concentration 270 nM, RXRa partner concentration 90 nM)
In short: as §1

[7] = system: PPARg:RXRa (NR concentration 180 nM, RXRa partner concentration 90 nM)
In short: as §1

[8] = system: PPARg:RXRa 270nM:90nM, anti-RXR (NR concentration 270 nM, RXRa partner concentration 90 nM)
In short: as §1

[9] = system: PPARg:RXRa 30nM:10nM, anti-RXR (NR concentration 30 nM, RXRa partner concentration 10 nM)
In short: as §1

[10] = system: PPARg:RXRa 90nM:30nM, anti-RXR (NR concentration 90 nM, RXRa partner concentration 30 nM)
In short: as §1

Sequence	PBM binding z-score [1]	PBM binding z-score [2]	PBM binding z-score [3]	PBM binding z-score [4]	PBM binding z-score [5]	PBM binding z-score [6]	PBM binding z-score [7]	PBM binding z-score [8]	PBM binding z-score [9]	PBM binding z-score [10]
GCATATAGGGAATACAAGGTGAAAGTCCGATTGT	0.23	-0.211	-0.101	-0.103	-0.489	0.924	0.818	0.797	0.0214	0.338
ACTATTAGTTGACGTAGGGCAACCGATACGACGC	-0.0128	-0.0574	0.207	-0.148	0.503	-0.147	1	0.00726	0.129	0.289
ATATGTATGTTAGCTGGGGTCATTCAGACTAGGC	3.96	4.22	1.92	4.33	1.31	4.48	2.06	2.85	1.26	2.08
GGAACGAGTGCAAAGTTGATAGCATCTGTCGACG	0.106	-0.0741	-0.379	-0.315	-0.482	1.8	2.13	3.33	0.95	3.02
ACTAGTTGGTCAGCTGAGGTCACGCACAATTCGG	3.89	3.8	2.33	3.79	0.387	4.12	2.12	3.28	0.707	2.16
TTCCCAAGGTGAGCTGAGGTCGTTGATCCAACTC	3.13	1.59	-0.148	0.959	-1.02	1.55	-0.346	0.767	-0.184	0.534
CAAACTAGGTCACGGTCAAAGTCGGTTTGTGCCA	5.44	4.31	1.73	3.13	0.506	5.57	9.6	7.81	5.91	7.67
TCTGCTAGGGCAACGATGGTCAGCTAATCTGCTA	-0.264	-0.36	-0.78	-0.55	-0.884	0.0492	0.028	0.551	1.02	0.846
CCTATTCGTTGACCATAAGGGCAACCGAAGCTCG	0.737	0.584	0.874	0.578	1.19	0.766	0.4	0.418	0.115	0.223
ATCTCTAGGTAAAGTTCCGTGAAAGATCGATAGA	0.524	0.229	0.166	0.245	0.829	0.649	0.291	0.898	0.751	0.543
ACTAGCAGGCCAAGTTTGGCTCACTCAAACAAAG	-0.477	-0.516	-0.635	-0.722	-0.853	-0.363	-0.294	-0.625	-0.674	-0.715
CCTAGCAGGCCAATATGGGTCACTCAAGGCTTGA	0.719	2.76	-0.00824	1.41	-0.863	3.05	1.57	1.86	0.00421	1.15
TCTAGCAGGCCAGAGGGTCACTCATGAGGTACGG	0.745	0.822	-0.462	0.852	-1.1	2.2	1.64	2.87	2.19	2.63
CCGGCTGGGGCAGAAAGGTTACCATACCATCCGG	0.0889	0.439	-0.422	0.64	-1.29	1.61	0.79	1.64	-0.158	1.06
GCTTGTAGTTCAAGGTTAAGAAAGACTAAGCTAA	1.52	2.43	0.162	1.53	-0.369	2.55	0.724	2.09	0.473	1.18
CCTTACGGGTCAAGGTTAGAGCACGGGTGGTACG	5.52	3.41	-0.175	2.64	-0.214	4.92	4.33	4.83	1.86	3.37
CGTACTAGGTCATCCAGGACAGTGAATACATTGA	4.17	2.58	0.958	2.46	0.292	4.53	6.87	5.33	3.15	5.25
TCTTGTAGATCAACGGGAGGTTAAGAAAGATCGA	0.553	1.31	0.00977	1.17	0.12	1.49	-0.121	1.58	2.52	2.01
CCGAGTAAGTTATGGGGCATTCAGGCAACGGTGA	-0.323	-0.322	-0.465	-0.146	-0.649	-0.0291	0.19	0.385	-0.496	0.0497
ATCGAAAGTTCGACGAGGTGAGTATACACCGTTT	0.939	0.833	-0.161	0.494	0.233	1.18	0.693	0.561	0.0902	0.117
TCTGCTAGGTCAGATGGTCAGCTAACGAGCTGCC	1.36	0.977	-0.468	0.356	-0.258	1.86	1.57	2.53	1.8	2.34
CCAAACAGGTGAGAAGGTAACTCAGCCTCGATTA	-0.19	-0.0558	-0.189	-0.138	-0.392	0.653	0.64	1.22	0.297	0.598
TCTAGTTGGTCACGGAGGTCACATACGACGGGTA	3.08	3.35	2.47	3.46	0.637	3.93	3.1	3.94	3.8	3.63
AGAATGAGGTTACCAAAGATCATGGAAACGCTTG	2.05	6.75	-0.149	3.98	-0.29	3.63	2.88	2.95	1.11	2.19

Sequence	PBM binding z-score [1]	PBM binding z-score [2]	PBM binding z-score [3]	PBM binding z-score [4]	PBM binding z-score [5]	PBM binding z-score [6]	PBM binding z-score [7]	PBM binding z-score [8]	PBM binding z-score [9]	PBM binding z-score [10]
TTACCAAGATGAAAGGTCGTTGATGCACGCCTTG	1.32	1.82	0.225	1.6	-0.121	3.04	3.53	5.28	3.89	5.86
TCATATAGGTAAAGGAGAAAGTCGAACGATATGA	0.86	0.393	-0.261	0.259	-0.317	1.11	1.53	2.56	3.86	3.22
GCTTGTAGATCAAGGTCAAGAAAGACTAAGCTAA	3.17	3.25	0.618	3.02	0.0549	3.91	1.86	3.04	0.697	2.12
CCTACTGGGCCATTCGGAGGTCATTGATCATATG	1.8	2.8	4.71	2.59	-0.128	3.01	1.38	2.45	0.304	1.27
CCTTACGGGTCATGGTTATAGCACGGGTGGTACG	5.13	3.14	-0.115	2.68	-0.0469	4.97	3.99	4.19	1.44	3.03
ACTAGCAGGCCAAGTTTGGGTCACTCAAACAAAG	0.133	0.0719	-0.339	0.663	-0.95	1.49	0.094	0.413	-0.485	0.0599
TGAATGAGGTTAAAAGATCAGGGAACGTTGCAAA	2.41	2.05	-0.107	1.55	-0.114	3.8	2.57	3.45	1.49	2.53
CCTATTAGTTGACCATGAGGGCAACCGAAGCTCG	1.01	0.684	0.747	0.619	0.6	0.652	0.438	0.373	-0.175	0.282
TCTTGTAGATCAACACGAGGTTAAGAAAGATCGA	0.233	1.58	0.248	1.01	-0.293	1.55	0.0854	1.33	2.58	1.94
CCTACTGGCCCATTCAGAGGTCATTGATCATATG	2.81	4.4	6.69	3.76	0.83	3.28	0.571	1.44	0.377	1.09
CTACCAAGGTGTACAAGGTCGTTGATTACTATTC	0.534	0.766	0.255	1.26	-0.288	1.31	0.268	0.583	-0.154	0.498
CGTCCAAGGTCAAAGGTCCGTGAAGAGATGACGG	7.36	5.64	0.823	4.24	0.921	5.73	6.71	6.69	4.16	5.81
TAGCCTAGGTCATGAGCCAGTATACCACGCGAAC	4.38	3.4	0.262	2.43	0.0464	3.93	3.35	2.98	0.892	2.05
TCATATAGGTAACTGCTAGGTGAAAGTCCGATCT	1.07	1.19	0.0877	0.852	-0.244	1.75	1.11	2.52	3.76	3.29
CCAGACATGTGAGAAGGTAACTCAGCCTCGATTA	-0.141	0.0863	0.298	-0.057	0.106	-0.106	0.462	-0.748	-0.305	-0.419
CCTACTGGGCAATCAGGTCATTGATATCAACGTT	0.891	1	0.766	1.27	-0.496	2.26	1.34	2.44	0.371	1.25
CCTCGGAGGACAACAGGAGGTCGGAGCTGCCAGA	-0.0236	-0.0275	-0.149	-0.236	-0.893	0.19	-0.122	-0.445	-0.792	-1.05
ACTCGGAGGACAAAGTTCAGAGCTACGCCAGTGA	1.48	1.83	1.79	0.868	-0.232	2.82	4.04	5.27	3.37	5.49
CCTACTGGGCCATCAGTTCATTGATATCAACGTT	0.0577	-0.0476	0.218	0.257	-0.567	1.11	1.34	2.19	0.638	1.48
CCGAGTAGGTTATCGGGCATTCAGGCAACGGTGA	0.12	0.322	0.154	-0.0205	-0.739	1.32	1.8	2.7	0.915	1.54
ATCTCTAGGTAACAAGTTCAGCGAAAGAGAGGAC	0.684	0.959	0.732	0.934	1.33	2.01	1.88	2.43	0.884	2.22
ACTAGCAGGCCAAGGGTCACTCATGATTAGTCCG	2.27	2.25	0.295	2.52	-0.498	4.38	7.52	7.48	6.27	7.65
ATATGTAGGTTAGCTGGGGACATTCAGACTAGGC	1.86	1.8	0.679	1.14	0.544	2.64	3.46	2.89	1.12	2.16
CCTTACGGGTCACTGACAGGATATAGCATTTGGA	5.3	3.68	0.191	3.28	-0.185	5.22	4.58	4.24	1.5	2.88
